Results published in the supplement of paper PMC10849652.
The full data set covers some 7,900 targets. This sample favours those with a hit. About 0.6% of all pairs of compound and target were hits. Values without a mark were called inactive.

Compound: c1cn2cc(-c3ccc4cn[nH]c4c3)nc(Nc3ccc(N4CCOCC4)cc3)c2n1 [entospletinib]
Assay: log2 fold change, soluble protein after heating vs DMSO (PISA); higher = thermal stabilisation; K562 cells, 10 uM, 30 min; active = over 0.2 and 3.5 SD of the protein, either way, in both replicates (recomputed)
Summary of the method: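 K562 cells (2×10^6 cells/mL) were treated with 10 μM compound for 30 min, and aliquots were heated for 3 min over 48°C-58°C. Pooled aliquots were extracted in PBS with 0.5% NP-40 at 4°C, and the supernatant after 21,000xg for 90 min was measured by TMTpro 16plex LC-MS/MS with channel sums equalised. Reported thermal stability, relative to control samples and from duplicates, is a log2 fold change.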

UniProt Q8WV07, sequence (Q8WV07 whole entry, looked up): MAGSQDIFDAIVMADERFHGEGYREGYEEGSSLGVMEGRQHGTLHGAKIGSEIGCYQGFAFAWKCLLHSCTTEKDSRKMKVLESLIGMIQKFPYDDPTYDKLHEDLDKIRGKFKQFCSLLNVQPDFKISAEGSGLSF
UniProt Q9NQ29, sequence (Q9NQ29 whole entry, looked up): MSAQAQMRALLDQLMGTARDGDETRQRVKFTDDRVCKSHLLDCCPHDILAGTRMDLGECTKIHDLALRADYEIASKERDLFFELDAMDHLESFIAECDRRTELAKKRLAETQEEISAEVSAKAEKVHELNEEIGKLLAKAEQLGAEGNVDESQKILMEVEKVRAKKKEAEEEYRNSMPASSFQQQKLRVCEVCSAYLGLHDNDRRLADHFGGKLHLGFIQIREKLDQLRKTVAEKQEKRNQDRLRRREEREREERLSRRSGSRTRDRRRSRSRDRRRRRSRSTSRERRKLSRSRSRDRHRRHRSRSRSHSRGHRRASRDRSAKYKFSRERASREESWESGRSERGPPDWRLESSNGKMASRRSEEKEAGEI
UniProt Q9H0B6, sequence (Q9H0B6 whole entry, looked up): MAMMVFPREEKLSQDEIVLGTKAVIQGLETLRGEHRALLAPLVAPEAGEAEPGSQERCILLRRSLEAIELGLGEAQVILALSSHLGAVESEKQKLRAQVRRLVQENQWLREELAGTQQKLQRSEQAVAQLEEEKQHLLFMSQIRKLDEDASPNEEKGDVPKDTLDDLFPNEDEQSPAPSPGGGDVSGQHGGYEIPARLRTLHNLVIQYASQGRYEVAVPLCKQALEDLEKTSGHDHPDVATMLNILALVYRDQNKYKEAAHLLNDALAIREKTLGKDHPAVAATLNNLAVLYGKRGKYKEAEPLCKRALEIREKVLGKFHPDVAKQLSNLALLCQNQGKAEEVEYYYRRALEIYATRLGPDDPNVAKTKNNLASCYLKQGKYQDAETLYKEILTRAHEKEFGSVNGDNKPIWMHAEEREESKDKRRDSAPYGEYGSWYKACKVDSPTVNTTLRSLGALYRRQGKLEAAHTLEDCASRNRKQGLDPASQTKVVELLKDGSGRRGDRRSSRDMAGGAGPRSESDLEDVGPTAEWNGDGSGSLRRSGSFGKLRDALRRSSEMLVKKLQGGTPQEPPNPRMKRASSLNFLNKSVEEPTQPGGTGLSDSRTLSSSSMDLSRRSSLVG
UniProt O15243, sequence (O15243 whole entry, looked up): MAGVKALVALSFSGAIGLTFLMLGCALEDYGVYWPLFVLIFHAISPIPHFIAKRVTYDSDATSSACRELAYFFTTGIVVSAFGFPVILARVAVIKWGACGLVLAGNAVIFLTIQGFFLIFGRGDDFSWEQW
UniProt P27816, sequence (P27816 whole entry, looked up): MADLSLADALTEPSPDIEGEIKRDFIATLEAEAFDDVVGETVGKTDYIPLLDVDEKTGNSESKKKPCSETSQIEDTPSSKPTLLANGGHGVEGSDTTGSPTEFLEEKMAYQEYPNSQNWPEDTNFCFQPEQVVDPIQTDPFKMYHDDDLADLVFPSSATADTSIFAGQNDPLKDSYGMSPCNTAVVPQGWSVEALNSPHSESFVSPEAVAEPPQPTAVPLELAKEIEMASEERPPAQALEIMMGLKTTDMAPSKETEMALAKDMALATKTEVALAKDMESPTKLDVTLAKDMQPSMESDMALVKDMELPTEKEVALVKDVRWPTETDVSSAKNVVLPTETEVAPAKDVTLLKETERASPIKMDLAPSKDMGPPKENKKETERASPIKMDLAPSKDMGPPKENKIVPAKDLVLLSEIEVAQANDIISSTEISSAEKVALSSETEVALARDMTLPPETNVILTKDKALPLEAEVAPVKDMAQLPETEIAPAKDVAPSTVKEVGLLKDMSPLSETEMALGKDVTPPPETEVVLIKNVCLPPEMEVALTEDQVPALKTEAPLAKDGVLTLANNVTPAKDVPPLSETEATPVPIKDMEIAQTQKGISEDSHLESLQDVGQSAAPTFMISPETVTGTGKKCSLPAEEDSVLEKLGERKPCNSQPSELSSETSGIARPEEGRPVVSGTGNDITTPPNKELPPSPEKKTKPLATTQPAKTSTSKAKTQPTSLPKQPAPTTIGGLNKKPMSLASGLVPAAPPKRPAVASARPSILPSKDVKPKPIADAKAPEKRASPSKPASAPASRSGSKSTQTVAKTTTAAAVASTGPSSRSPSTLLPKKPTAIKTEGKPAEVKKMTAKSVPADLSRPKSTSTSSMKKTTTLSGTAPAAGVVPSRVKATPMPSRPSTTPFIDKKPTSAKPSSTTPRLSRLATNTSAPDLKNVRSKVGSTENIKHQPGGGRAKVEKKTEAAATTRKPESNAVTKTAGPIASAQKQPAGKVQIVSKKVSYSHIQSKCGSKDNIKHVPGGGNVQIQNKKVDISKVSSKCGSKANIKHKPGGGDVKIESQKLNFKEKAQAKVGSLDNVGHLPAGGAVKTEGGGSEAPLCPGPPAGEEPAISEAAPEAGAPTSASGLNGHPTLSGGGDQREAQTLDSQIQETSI
UniProt Q14145, sequence (Q14145 whole entry, looked up): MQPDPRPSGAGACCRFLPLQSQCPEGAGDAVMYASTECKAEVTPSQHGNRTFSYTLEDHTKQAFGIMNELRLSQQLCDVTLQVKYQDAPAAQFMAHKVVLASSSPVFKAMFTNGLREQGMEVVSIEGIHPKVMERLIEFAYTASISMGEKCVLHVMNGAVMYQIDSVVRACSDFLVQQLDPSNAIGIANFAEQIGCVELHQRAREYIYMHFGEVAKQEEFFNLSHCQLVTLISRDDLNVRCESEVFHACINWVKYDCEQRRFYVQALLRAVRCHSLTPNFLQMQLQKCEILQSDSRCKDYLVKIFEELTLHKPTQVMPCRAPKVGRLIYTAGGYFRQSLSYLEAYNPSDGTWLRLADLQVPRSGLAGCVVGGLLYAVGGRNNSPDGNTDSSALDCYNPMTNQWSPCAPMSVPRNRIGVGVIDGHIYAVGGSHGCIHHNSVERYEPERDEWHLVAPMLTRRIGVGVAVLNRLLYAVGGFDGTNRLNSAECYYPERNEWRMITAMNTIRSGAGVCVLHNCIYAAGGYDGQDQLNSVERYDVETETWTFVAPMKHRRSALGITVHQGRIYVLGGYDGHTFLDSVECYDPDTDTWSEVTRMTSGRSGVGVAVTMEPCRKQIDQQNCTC
UniProt O60333, sequence (O60333 whole entry, looked up): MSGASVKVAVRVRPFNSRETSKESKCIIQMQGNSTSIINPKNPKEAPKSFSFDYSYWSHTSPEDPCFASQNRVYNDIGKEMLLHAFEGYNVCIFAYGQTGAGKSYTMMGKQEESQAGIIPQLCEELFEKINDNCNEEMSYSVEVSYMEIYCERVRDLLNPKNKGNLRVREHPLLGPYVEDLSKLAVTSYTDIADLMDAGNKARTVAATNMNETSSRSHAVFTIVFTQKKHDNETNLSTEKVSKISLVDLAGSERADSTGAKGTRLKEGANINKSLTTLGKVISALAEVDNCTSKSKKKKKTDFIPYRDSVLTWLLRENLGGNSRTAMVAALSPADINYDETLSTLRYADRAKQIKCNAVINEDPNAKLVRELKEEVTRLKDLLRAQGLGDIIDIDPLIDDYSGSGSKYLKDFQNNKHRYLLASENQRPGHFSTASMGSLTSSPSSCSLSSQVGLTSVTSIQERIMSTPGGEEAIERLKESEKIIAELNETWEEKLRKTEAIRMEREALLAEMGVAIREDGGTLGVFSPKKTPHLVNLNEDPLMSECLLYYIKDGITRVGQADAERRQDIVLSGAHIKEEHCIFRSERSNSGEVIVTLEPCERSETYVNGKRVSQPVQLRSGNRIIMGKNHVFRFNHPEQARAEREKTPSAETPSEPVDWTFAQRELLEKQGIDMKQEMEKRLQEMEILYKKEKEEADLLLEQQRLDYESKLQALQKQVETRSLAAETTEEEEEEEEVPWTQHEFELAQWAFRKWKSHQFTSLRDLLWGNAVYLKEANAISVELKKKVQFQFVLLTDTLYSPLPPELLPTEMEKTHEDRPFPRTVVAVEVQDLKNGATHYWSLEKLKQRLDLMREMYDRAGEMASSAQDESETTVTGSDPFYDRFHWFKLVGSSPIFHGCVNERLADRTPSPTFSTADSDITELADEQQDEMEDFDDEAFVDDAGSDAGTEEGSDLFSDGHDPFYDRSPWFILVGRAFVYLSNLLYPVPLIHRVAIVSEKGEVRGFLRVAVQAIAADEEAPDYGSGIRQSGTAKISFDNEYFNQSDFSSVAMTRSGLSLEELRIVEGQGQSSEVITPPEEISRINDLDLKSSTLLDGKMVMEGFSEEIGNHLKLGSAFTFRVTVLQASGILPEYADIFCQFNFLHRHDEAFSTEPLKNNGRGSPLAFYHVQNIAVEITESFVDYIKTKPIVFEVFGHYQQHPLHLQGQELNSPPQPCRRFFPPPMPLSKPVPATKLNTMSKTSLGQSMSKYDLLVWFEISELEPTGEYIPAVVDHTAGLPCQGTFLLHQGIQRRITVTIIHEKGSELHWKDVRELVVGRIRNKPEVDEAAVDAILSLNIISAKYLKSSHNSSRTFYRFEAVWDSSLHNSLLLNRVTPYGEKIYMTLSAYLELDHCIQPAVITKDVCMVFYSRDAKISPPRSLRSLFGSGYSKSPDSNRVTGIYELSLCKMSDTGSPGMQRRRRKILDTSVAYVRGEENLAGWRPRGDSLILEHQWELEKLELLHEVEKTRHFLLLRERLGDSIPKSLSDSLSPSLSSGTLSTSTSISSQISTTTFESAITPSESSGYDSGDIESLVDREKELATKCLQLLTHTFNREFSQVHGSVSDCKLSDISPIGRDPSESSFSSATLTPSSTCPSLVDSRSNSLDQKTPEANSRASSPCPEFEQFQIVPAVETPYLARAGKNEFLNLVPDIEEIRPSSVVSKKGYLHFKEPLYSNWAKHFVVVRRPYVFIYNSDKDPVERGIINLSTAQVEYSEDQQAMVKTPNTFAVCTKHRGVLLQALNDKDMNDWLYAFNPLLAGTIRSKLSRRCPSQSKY

Target | log2 fold change
LTO1 (UniProt Q8WV07) | -0.047
KEAP1 (UniProt Q14145) | 0.101
KLC2 (UniProt Q9H0B6) | 0.011
LEPROT (UniProt O15243) | 0.029
LUC7L (UniProt Q9NQ29) | 0.083
KLHL18 (UniProt O94889) | -0.016
MAP4 (UniProt P27816) | -0.017
LEO1 (UniProt Q8WVC0) | -0.094
MED22 (UniProt Q15528) | -0.143
KIF1B isoform 4 (UniProt O60333) | -0.013
